This note sets out measurements from PubChem BioAssay AID463188 (University of Pittsburgh Molecular Library Screening Center, 2010).

Screen size: about 1,300 compounds; about 360 (28%) were called active.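 Rule for the calls: active = average inhibition of at least 50%, with Z-scores no higher than 3 in both the phospho-tyrosine peptide and fluorescence counterscreens; inactive = the rest.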 This excerpt belongs to a sample that is enriched for actives.

The nature of assay [1]: retest of Hck:Nef kinase inhibitor hits, confirmation, biochemical, Z-Lyte FRET, 384-well, p-Tyr peptide counterscreen (AID 463188). The conditions noted are these: Recombinant Hck-YEEI:Nef, Z-Lyte FRET kinase assay; measured here: p-Tyr peptide counterscreen; at 10 µM.
The target of assay [2] is Tyrosine-protein kinase HCK (Homo sapiens) (UniProt P08631). The description is as above. The conditions noted are these: Recombinant Hck-YEEI:Nef, Z-Lyte FRET kinase assay; at 10 µM; stronger effect = higher value.
Tyrosine-protein kinase HCK (Homo sapiens), sequence (P08631 whole entry, looked up): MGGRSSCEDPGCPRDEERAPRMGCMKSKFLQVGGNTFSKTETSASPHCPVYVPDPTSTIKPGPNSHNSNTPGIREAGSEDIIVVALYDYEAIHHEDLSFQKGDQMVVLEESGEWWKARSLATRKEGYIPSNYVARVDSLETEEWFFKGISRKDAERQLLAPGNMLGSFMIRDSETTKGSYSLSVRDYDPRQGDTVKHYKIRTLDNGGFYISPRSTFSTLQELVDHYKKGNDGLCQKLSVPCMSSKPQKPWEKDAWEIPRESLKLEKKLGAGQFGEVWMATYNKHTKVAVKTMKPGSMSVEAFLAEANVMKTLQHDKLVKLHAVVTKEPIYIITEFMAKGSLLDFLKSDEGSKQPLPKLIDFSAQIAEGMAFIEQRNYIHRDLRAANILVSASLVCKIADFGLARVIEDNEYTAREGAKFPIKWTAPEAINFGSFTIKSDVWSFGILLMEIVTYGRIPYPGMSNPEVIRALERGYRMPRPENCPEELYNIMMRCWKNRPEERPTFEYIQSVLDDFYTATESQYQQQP

With `O=C1NC(=O)N(Cc2ccco2)C(=O)/C1=C\c1ccc(-c2ccc(F)cc2)o1`, the z-score in assay [1] is 0.915. In assay [2], the inhibition is 68.2% (active).

In the case of `COc1cc(Cn2c(N)c(C(=O)NCc3ccco3)c3nc4ccccc4nc32)cc(OC)c1OC`, the z-score in assay [1] amounted to 25.8. In assay [2], the inhibition is 46.4% (inactive).

By inhibition is commonly meant how much of the control response was suppressed.
